Laboratory results taken from PubChem BioAssay (NCATS).
Inconclusive results are not listed. A call without a number means that no potency is given here. Activity calls are given as the source filed them. Calls follow the shape of the dose curve; as a rule, active = well fitted inhibition curve with a large enough effect; inconclusive = small, poorly fitted or top-dose-only effect; inactive = flat fitted curve, though single readings scatter. Numbered stars: 1 amine (or outer) side, 2 acyl side, 3 side chain; on linkers, the order of the positions; unused ones are H or OH. Bridge positions count the residues as written; N and C are the ends. Square brackets hold non-standard residues; d marks the D form. Peptide text beside a SMILES is read from it. I, II: the chains in the order shown. Actinocin(9to1) = Cc1c2oc3c(C)ccc(C(=O)[*:1])c3nc-2c(C(=O)[*:2])c(N)c1=O; NMeV = CN[C@H](C(=O)O)C(C)C; Sar = CNCC(=O)O

How the values were obtained:
Assay in all cases: qHTS profiling for inhibitors of Plasmodium falciparum proliferation (AID 504749); also: nearly all actives have a fitted effect of over 60% in size
Settings in all cases: P. falciparum in erythrocytes, SYBR Green DNA, 72 h; series mostly up to 28.7 µM
CP237 = test system: CP237
In short: (§1)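 P. falciparum-infected erythrocytes (0.3% parasitemia, 2.5% hematocrit final) were exposed to compounds for 72 h at 37 C in 5% CO2, then lysed with SYBR Green buffer overnight at room temperature; parasite DNA fluorescence was normalized to artemisinin and DMSO controls.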

CP238 = test system: CP238
In short: as §1

CP247 = test system: CP247
In short: as §1

CP250 = test system: CP250
In short: as §1

CP252 = test system: CP252
In short: as §1

CP256 = test system: CP256
In short: as §1

CP260 = test system: CP260
In short: as §1

CP262 = test system: CP262
In short: as §1

CP265 = test system: CP265
In short: as §1

CP266 = test system: CP266
In short: as §1
Potency is read from the fitted curve at half-maximal effect.

SMILES	Potency (CP237)	Potency (CP238)	Potency (CP247)	Potency (CP250)	Potency (CP252)	Potency (CP256)	Potency (CP260)	Potency (CP262)	Potency (CP265)	Potency (CP266)
C#C[C@]1(OC(C)=O)CC[C@H]2[C@@H]3CCC4=C[C@@H](OC(C)=O)CC[C@@H]4[C@H]3CC[C@@]21C	inactive	inactive	inactive	inactive	inactive	inactive	inactive	inactive	inactive	inactive
Cc1ccnc(NS(=O)(=O)c2ccc(N)cc2)n1	inactive	inactive	inactive	inactive	inactive	inactive	inactive	inactive	inactive	inactive
CC(C)(Oc1ccc(Cl)cc1)C(=O)O	inactive	inactive	inactive	inactive	inactive	inactive	inactive	inactive	inactive	inactive
CCOC(=O)n1ccn(C)c1=S	inactive	inactive	inactive	inactive	inactive	inactive	inactive	inactive	inactive	inactive
CCOC(=O)OC(C)OC1=C(C(=O)Nc2ccccn2)N(C)S(=O)(=O)c2ccccc21 (stereo not drawn)	inactive	inactive	inactive	inactive	inactive	inactive	inactive	inactive	inactive	inactive
CN=C(NC#N)NCCSCc1csc(N=C(N)N)n1	inactive	inactive	inactive	inactive	inactive	inactive	inactive	inactive	inactive	inactive
CC(C)COC(=O)c1ccc(N)cc1	inactive	inactive	inactive	inactive	inactive	inactive	inactive	inactive	inactive	inactive
CCCCC1=NC2(CCCC2)C(=O)N1Cc1ccc(-c2ccccc2-c2nn[nH]n2)cc1	inactive	inactive	inactive	inactive	inactive	inactive	inactive	inactive	inactive	inactive
COc1cc(C(=S)N2CCOCC2)cc(OC)c1OC	inactive	inactive	inactive	inactive	inactive	inactive	inactive	inactive	inactive	inactive
CC(C)(CO)[C@@H](O)C(=O)NCCCO	inactive	inactive	inactive	inactive	inactive	inactive	inactive	inactive	inactive	inactive
Cc1c(C(N)=O)cc([N+](=O)[O-])cc1[N+](=O)[O-]	inactive	inactive	inactive	inactive	inactive	inactive	inactive	inactive	inactive	inactive
COC1=CC(=O)C[C@@H](C)[C@]12Oc1c(Cl)c(OC)cc(OC)c1C2=O	inactive	inactive	inactive	inactive	inactive	inactive	inactive	inactive	inactive	inactive
NCCc1ccn[nH]1	inactive	inactive	inactive	inactive	inactive	inactive	inactive	inactive	inactive	inactive
C[N+]1(CCCCC[N+]2(C)CCCC2)CCCC1	inactive	inactive	inactive	inactive	inactive	inactive	inactive	inactive	inactive	inactive
CCCn1c(=O)[nH]c(=O)c2[nH]cnc21	inactive	inactive	inactive	inactive	inactive	inactive	inactive	inactive	inactive	inactive
COc1c2occc2c(OC)c2c(=O)cc(C)oc12	inactive	inactive	inactive	inactive	inactive	inactive	inactive	inactive	inactive	inactive
N[C@@H](Cc1cnc[nH]1)C(=O)O	inactive	inactive	inactive	inactive	inactive	inactive	inactive	inactive	inactive	inactive
Cc1cc(O)c(C(C)C)cc1Cl	inactive	inactive	inactive	inactive	inactive	inactive	inactive	inactive	inactive	inactive
O=C(O)c1cc2cc(Cc3cccnc3)ccc2o1	inactive	inactive	inactive	inactive	inactive	inactive	inactive	inactive	inactive	inactive
O=C(COc1ccc(Cl)cc1)N1CCN(Cc2ccc3c(c2)OCO3)CC1	inactive	inactive	inactive	inactive	inactive	inactive	inactive	inactive	inactive	inactive
Cc1cc(=O)n(-c2ccccc2)n1C	inactive	inactive	inactive	inactive	inactive	inactive	inactive	inactive	inactive	inactive
CCC(=O)c1c(O)cc(O)cc1O	inactive	inactive	inactive	inactive	inactive	inactive	inactive	inactive	inactive	inactive

SMILES	Potency (CP237)	Potency (CP238)	Potency (CP247)	Potency (CP250)	Potency (CP252)	Potency (CP256)	Potency (CP260)	Potency (CP262)	Potency (CP265)	Potency (CP266)
CC(=O)N(O)CCCCCNC(=O)CCC(=O)N(O)CCCCCNC(=O)CCC(=O)N(O)CCCCCN	inactive	inactive	inactive	inactive	inactive	inactive	inactive	inactive	inactive	inactive
C[C@H]1[C@H](NC(=O)/C(=N/OC(C)(C)C(=O)O)c2csc(N)n2)C(=O)N1S(=O)(=O)O (stereo in doubt)	inactive	inactive	inactive	inactive	inactive	inactive	inactive	inactive	inactive	inactive
CCCN1CCCC[C@H]1C(=O)Nc1c(C)cccc1C	6.31 µM (active)	inactive	inactive	inactive	inactive	inactive	inactive	inactive	–	inactive
CCC(C(=O)OCCN(CC)CC)c1ccccc1 (stereo not drawn)	inactive	inactive	inactive	inactive	inactive	inactive	inactive	inactive	inactive	inactive
Cc1cccn2c(=O)c(-c3nnn[nH]3)cnc12	inactive	inactive	inactive	inactive	inactive	inactive	inactive	inactive	inactive	inactive
Cc1c(C(C)C)c(=O)n(-c2ccccc2)n1C	inactive	inactive	inactive	inactive	inactive	inactive	inactive	inactive	inactive	inactive
Cc1c2oc3c(C)ccc(C(=O)N[C@@H]4C(=O)N[C@H](C(C)C)C(=O)N5CCC[C@H]5C(=O)N(C)CC(=O)N(C)[C@@H](C(C)C)C(=O)O[C@@H]4C)c3nc-2c(C(=O)N[C@@H]2C(=O)N[C@H](C(C)C)C(=O)N3CCC[C@H]3C(=O)N(C)CC(=O)N(C)[C@@H](C(C)C)C(=O)O[C@@H]2C)c(N)c1=O (I: T[dV]P[Sar][NMeV] / II: T[dV]P[Sar][NMeV]; ester I:1-I:C, II:1-II:C; linker I:N-II:N via Actinocin(9to1))	7.08e-05 µM (active)	0.0018 µM (active)	0.0071 µM (active)	0.0035 µM (active)	0.0056 µM (active)	0.0079 µM (active)	0.0035 µM (active)	0.0034 µM (active)	–	0.0085 µM (active)
CN1CCC(=C2c3ccccc3Sc3ccccc32)CC1	8.91 µM (active)	11.2 µM (active)	7.94 µM (active)	11.2 µM (active)	7.08 µM (active)	11.2 µM (active)	8.91 µM (active)	–	7.08 µM (active)	–
CCCCCC=CCC=CCCCCCCCC(=O)OCC	inactive	inactive	inactive	inactive	inactive	inactive	inactive	inactive	inactive	inactive
COc1ccc(CCN2CCC(Nc3nc4ccccc4n3Cc3ccc(F)cc3)CC2)cc1	2.24 µM (active)	3.55 µM (active)	3.98 µM (active)	2.24 µM (active)	3.16 µM (active)	3.55 µM (active)	1 µM (active)	–	3.98 µM (active)	–
C=CCc1ccc(O)c(OC)c1	inactive	inactive	inactive	inactive	inactive	inactive	inactive	inactive	inactive	inactive
CC(C)(C(=O)c1cccnc1)c1cccnc1	inactive	inactive	inactive	inactive	inactive	inactive	inactive	inactive	inactive	inactive
Nc1cc(Cl)c(NC2=NCCN2)c(Cl)c1	inactive	inactive	inactive	inactive	inactive	inactive	inactive	inactive	inactive	inactive
CCCCCCCCCCCCCCCCCC(=O)OCC(O)CO (stereo not drawn)	inactive	inactive	inactive	inactive	inactive	inactive	inactive	inactive	inactive	inactive
Nc1ccc(C(=O)O)cc1	inactive	inactive	inactive	inactive	inactive	inactive	inactive	inactive	inactive	inactive
C[C@H]1C[C@H]2[C@@H]3CCC4=CC(=O)C=C[C@]4(C)[C@@]3(Cl)[C@@H](O)C[C@]2(C)[C@@]1(O)C(=O)CO	inactive	inactive	inactive	inactive	inactive	inactive	inactive	inactive	inactive	inactive
NC(=NCCCCCCN=C(N)/N=C(\N)Nc1ccc(Cl)cc1)/N=C(\N)Nc1ccc(Cl)cc1	0.891 µM (active)	2.24 µM (active)	2.24 µM (active)	2.24 µM (active)	2 µM (active)	1.41 µM (active)	1 µM (active)	1.51 µM (active)	–	3.79 µM (active)
C1CCc2nnnn2CC1	inactive	inactive	inactive	inactive	inactive	inactive	inactive	inactive	inactive	inactive
C[C@]12CCC(=O)C=C1CC[C@H]1[C@@H]3CC[C@](O)(C(=O)CO)[C@@]3(C)C[C@H](O)[C@@]12F	inactive	inactive	inactive	inactive	inactive	inactive	inactive	inactive	inactive	inactive
CCn1cc(C(=O)O)c(=O)c2cnc(N3CCCC3)nc21	inactive	inactive	inactive	inactive	inactive	inactive	inactive	inactive	inactive	inactive
CC1=C(C(=O)OC(C)C)C(c2cccc([N+](=O)[O-])c2)C(C(=O)OC2CN(C(c3ccccc3)c3ccccc3)C2)=C(N)N1 (stereo not drawn)	12.6 µM (active)	8.91 µM (active)	10 µM (active)	8.91 µM (active)	10 µM (active)	4.47 µM (active)	6.31 µM (active)	12 µM (active)	7.94 µM (active)	9.53 µM (active)
